# Source: PubChem BioAssay (Center for Chemical Genomics, University of Michigan)
# The entries come from a sample that favours hits as a whole.
# Dicer processing: inhibitors of Dicer pre-microRNA processing, primary screen, biochemical, cat-ELCCA, chemiluminescence | Endoribonuclease Dicer (Homo sapiens), Q9UPY3 | cat-ELCCA pre-miR-21 Dicer processing; hits give high values | z-score at 25 µM | 6% of 47,000 active | AID 1347074, 2019; in the data active = z-score above about 3, passing the limit was not always enough;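 note: plate controls were vehicle for no effect and no enzyme for full effect; higher signal means more uncleaved substrate so more Dicer inhibition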
# Target sequence (Q9UPY3 whole entry, looked up): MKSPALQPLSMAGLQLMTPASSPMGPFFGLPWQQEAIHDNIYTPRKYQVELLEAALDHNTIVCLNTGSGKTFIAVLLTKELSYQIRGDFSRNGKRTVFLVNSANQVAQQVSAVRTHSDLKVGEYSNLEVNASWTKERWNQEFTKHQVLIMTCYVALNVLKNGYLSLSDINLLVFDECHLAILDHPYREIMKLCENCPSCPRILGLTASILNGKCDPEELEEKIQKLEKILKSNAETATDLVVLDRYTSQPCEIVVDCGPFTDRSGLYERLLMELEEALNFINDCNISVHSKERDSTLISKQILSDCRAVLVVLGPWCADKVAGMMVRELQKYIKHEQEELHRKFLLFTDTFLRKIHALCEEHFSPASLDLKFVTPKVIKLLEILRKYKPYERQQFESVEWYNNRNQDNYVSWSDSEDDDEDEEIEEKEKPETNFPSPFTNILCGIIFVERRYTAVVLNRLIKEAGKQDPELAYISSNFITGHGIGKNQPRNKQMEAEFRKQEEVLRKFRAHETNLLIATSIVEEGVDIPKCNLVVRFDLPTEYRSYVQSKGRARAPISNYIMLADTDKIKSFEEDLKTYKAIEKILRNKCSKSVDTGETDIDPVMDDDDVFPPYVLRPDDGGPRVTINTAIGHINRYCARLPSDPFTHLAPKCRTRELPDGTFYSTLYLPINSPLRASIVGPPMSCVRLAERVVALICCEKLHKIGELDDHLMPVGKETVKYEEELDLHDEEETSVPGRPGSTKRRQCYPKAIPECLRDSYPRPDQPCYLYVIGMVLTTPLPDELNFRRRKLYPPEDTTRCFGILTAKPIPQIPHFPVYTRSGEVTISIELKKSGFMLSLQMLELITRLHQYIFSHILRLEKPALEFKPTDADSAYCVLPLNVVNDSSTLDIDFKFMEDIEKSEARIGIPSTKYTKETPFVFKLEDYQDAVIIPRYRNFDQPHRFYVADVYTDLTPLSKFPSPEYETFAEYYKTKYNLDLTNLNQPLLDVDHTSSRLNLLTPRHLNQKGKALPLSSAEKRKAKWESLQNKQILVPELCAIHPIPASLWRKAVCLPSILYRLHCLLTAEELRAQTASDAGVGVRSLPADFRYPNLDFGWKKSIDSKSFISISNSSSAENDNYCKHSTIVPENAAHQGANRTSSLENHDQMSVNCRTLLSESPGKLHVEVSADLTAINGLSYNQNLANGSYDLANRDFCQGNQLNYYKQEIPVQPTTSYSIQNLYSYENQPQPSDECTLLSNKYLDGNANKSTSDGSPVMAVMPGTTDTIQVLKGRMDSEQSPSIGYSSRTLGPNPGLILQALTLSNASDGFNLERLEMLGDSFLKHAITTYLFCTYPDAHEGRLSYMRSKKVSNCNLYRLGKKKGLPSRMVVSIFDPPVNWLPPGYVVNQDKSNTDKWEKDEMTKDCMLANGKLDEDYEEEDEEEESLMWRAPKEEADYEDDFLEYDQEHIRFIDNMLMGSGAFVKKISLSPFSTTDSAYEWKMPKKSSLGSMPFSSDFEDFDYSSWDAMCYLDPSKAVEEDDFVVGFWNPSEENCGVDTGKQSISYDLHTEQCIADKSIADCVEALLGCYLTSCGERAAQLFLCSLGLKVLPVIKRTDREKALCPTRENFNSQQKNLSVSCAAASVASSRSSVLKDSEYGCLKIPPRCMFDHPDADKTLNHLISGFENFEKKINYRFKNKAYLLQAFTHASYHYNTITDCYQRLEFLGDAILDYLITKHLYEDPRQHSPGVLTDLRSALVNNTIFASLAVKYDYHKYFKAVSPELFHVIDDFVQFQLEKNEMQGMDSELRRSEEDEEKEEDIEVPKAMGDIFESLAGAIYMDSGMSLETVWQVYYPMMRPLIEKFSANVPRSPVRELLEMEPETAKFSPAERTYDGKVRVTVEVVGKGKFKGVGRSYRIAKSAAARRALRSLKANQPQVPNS
# Numbers without * were called inactive.
SMILES,Dicer processing
CCN(CC)C(=O)c1cc2sccc2s1,3.1*
N=c1scc(-c2ccc(Cl)cc2)n1-c1cc(Cl)ccc1Cl,0.56
CCOC(=O)c1c(NC(=O)CC)sc2c1CC(C)(C)OC2,1
CCN(CC)Cc1c(O)ccc2c(=O)c(Oc3ccccc3Cl)c(C(F)(F)F)oc12,1.2
O=C(Nc1cccc(-n2cccc2)c1)c1cccc2c1OCCCO2,0.47
O=C(COC(=O)c1ccccc1Cl)c1ccc(Br)cc1,-0.43
COc1cccc(/C=C2/SC(=S)N(C)C2=O)c1O,7.7*
O=C(NCc1ccco1)c1nn2c(c1Cl)NC(c1ccc(F)cc1)CC2C(F)(F)F (configuration not stated),4.9*
Cc1nc2c(s1)c(C)nn2-c1ccccc1,0.81
CC(C)(C)c1ccc(-c2[nH]nc(NS(=O)(=O)c3ccccc3)c2Br)cc1,-4.6
CCOC(=O)c1c(-c2ccc(C)cc2)csc1N,-0.33
O=C(Cn1c(-c2ccccc2)cc(=O)n2ncnc12)N/N=C/c1ccc2c(c1)OCO2,-0.78
COc1ccc(-c2oc3ncn4nc(-c5cccnc5)nc4c3c2-c2ccc(OC)cc2)cc1,1.8
O=C1CC(c2nc3ccccc3[nH]2)CN1c1ccccc1 (configuration not stated),1.7
CC1=C(C(=O)OCCOc2ccccc2)C(c2ccncc2)C2=C(CCCC2=O)N1 (configuration not stated),1.2
NC(=O)CN1C(=O)C(O)(CC(=O)c2ccc(F)cc2)c2ccccc21 (configuration not stated),-0.61
CCCCNC(=O)NNC(=O)c1cccn1-c1ccc(F)cc1,0.99
COc1ccc(-c2nc(-c3cc4cc(C)ccc4[nH]c3=O)no2)cc1OC,-0.57
CCCCn1c2ccccc2n2c(C(=O)OC)c(C)nc12,-0.31
Cc1ccc2cc(-c3noc(-c4cccs4)n3)c(=O)[nH]c2c1,0.51
Cc1[nH]c2ccccc2c1C1(O)C(=O)N(Cc2ccc(Cl)cc2)c2ccccc21 (configuration not stated),1.5
O=C(Nc1nc2n(n1)C(c1ccc(F)cc1)C=C(c1ccccc1)N2)c1cccs1 (configuration not stated),1.9
COc1cc(C=Nc2ccc(S(=O)(=O)Nc3nc(C)cc(C)n3)cc2)cc(OC)c1OC,-0.04
Cc1onc(-c2ccccc2)c1C(=O)OCC(=O)c1ccccc1,2
O=C(NCC1CCCO1)C1Sc2nnc(-c3ccccc3)n2NC1c1ccc(Cl)cc1 (configuration not stated),1.7
SMILES,Dicer processing
Clc1cc(Cl)cc(-c2nc(SCc3ccc(Cl)cc3Cl)n[nH]2)c1,-1.6
O=C(Nc1c(C(=O)c2ccc(F)cc2)oc2ccccc12)c1ccccc1,-0.56
Cn1c(=O)n(C)c2cc(S(=O)(=O)Nc3ccccc3O)ccc21,-0.21
c1ccc2c(c1)nc1n2CN(Cc2ccc3c(c2)OCO3)CN1,3.5*
COC(=O)c1sc(C(C)(C)C)cc1NC(=O)C(Cl)(Cl)Cl,-0.33
CC(C)COC(=O)CN1C(=O)C2C3c4ccccc4C(c4ccccc43)C2C1=O (configuration not stated),1.2
CCN(CC)CCNc1nc2c(c(=O)[nH]c(=O)n2C)n1Cc1ccc(Cl)cc1,-3.5
Cc1cccc(NC(=O)c2snnc2C)c1C(=O)O,0.58
Cc1ccc(N2C(=O)c3ccccc3C2C(=O)c2cc(C)ccc2O)cc1 (configuration not stated),11*
Cc1nc(N)nc(C(F)(F)F)c1Br,1.4
Cc1cc2oc3c(c(=O)c2cc1C)C(c1ccccc1F)N(CCCN1CCOCC1)C3=O (configuration not stated),-0.51
CN(/N=C/c1ccc(O)cc1O)c1ncc(Cl)cc1C(F)(F)F,12*
O=c1c(-c2ccccc2Cl)c(C(F)(F)F)oc2c(CN3CCOCC3)c(O)ccc12,0.12
CC(N)=O,4.1*
CCOC(=O)c1nn(-c2ccc(Cl)cc2Cl)cc(Sc2nc(C)c(C)c(C)c2C#N)c1=O,1.6
CSc1nsc(SCC(=O)NCc2ccco2)n1,-0.97
CC(=O)Oc1ccc(C2C(C(=O)OC(C)C)=C(C)NC3=C2C(=O)CCC3)cc1 (configuration not stated),0
Cc1c(C)c(C)c(S(=O)(=O)Oc2ccc(Cl)c(Cl)c2)c(C)c1C,0.31
CCc1nn2c(=O)c(NC(=O)c3ccc(C(C)(C)C)cc3)cnc2s1,-0.36
CCCN1C(=O)C(O)(CC(=O)c2ccc(OC)cc2OC)c2cc(Br)ccc21 (configuration not stated),-0.59
CCc1ccc(-c2nnc(-c3ccc(Cl)cc3)o2)cc1,3.3*
O=C(O)c1ccc(-c2nnn(Cc3ccc(F)cc3)n2)cc1,2.4
CCOC(=O)c1c(NC(=O)Nc2ccc(Cl)c(Cl)c2)sc2c1C(C(=O)OCC)CC2 (configuration not stated),-2.6
COc1cccc(C2=NN3C(C2)c2cc(Br)ccc2OC3c2cccnc2)c1 (configuration not stated),7.2*
N#C/C(=N\Nc1ccc(C(F)(F)F)cc1)S(=O)(=O)c1cccs1,-0.7
CN(C)/C=C/C=C1\N=C(c2ccccc2)OC1=O,0.68
Cc1cc2n(n1)C(c1ccc(N3CCOCC3)cc1)Nc1c(C)cccc1-2 (configuration not stated),3.8*
CCCSc1ncccc1C(=O)Nc1cc(C)no1,-0.48
Brc1ccc2c(c1)CN(Cc1ccccc1)CO2,4.5*
COCCOC(=O)C1=C(C)NC2=C(C(=O)CC(C)(C)C2)C1c1ccc(OC)cc1OC (configuration not stated),-0.24
